# Results as given in ChEMBL document CHEMBL3988442, “University of Dundee, Small-Polar-MMV Screening Library” (2021).
# The campaign covered roughly 48,000 compounds. About 13,000 (27%) showed an effect of 50% or more. The list shows a part of the results.
# Tested on: Wolbachia pipientis
# Assay: Anti-Wolbachia Cell-Based Screen
# Type: functional
# Set-up: scale not given: in the data most compounds retested in dose-response had high values
# Conditions: 5 µM
row,SMILES,Percent Effect [%]
1,O=C(O)C(F)(F)F.O=C(O)C(F)(F)F.O=C(c1cccnc1)N1CCn2nnc(COc3cccnc3)c2C1,-17.53
2,COCc1ccc(CNC(=O)CN2CCc3ccccc32)cc1,-11.7
3,COCCN1CCC(c2nc3c([nH]2)CC(C)(C)CNC3=O)C1 (configuration not stated),-9.937
4,CCc1csc(C2CCCN(C(=O)c3ccc(=O)n(C)n3)C2)n1 (configuration not stated),-0.1419
5,Cc1ccc(NC(=O)[C@H]2C[C@H](C(=O)O)CN(CC(C)C)C2)cn1,103.8
6,Cc1noc(C2CCC3(CCN(C(=O)c4ncccn4)CC3)O2)n1 (configuration not stated),110.9
7,Cn1nnc(NCc2ccccc2OCc2ccc(Cl)cc2)n1,119
8,CN(C)c1ncccc1CNCc1cccc(O)c1,107.5
9,CNC(=O)NCC1CCC2(CCN(C(=O)c3ccccn3)CC2)CO1.O=C(O)C(F)(F)F (configuration not stated),105.2
10,C[C@H](NC(=O)C1(N(C)Cc2ccccc2)Cc2ccccc2C1)C(N)=O,-2.365
11,CSc1nccc(NCc2cc3n(n2)CCCN(S(C)(=O)=O)C3)n1,18.18
12,COCCc1noc(CN2CCOC(Cn3cc(C)cn3)C2)n1 (configuration not stated),92.63
13,CCN(CC1CCCO1)C(=O)NCCNC(=O)c1ccccc1F (configuration not stated),93.7
14,COCCNC(=O)C[C@@H]1COC[C@H]2CN(C(=O)c3cnccn3)C[C@@H]12,-3.747
15,CCCN1C(=O)[C@@H]2[C@@H](CCN2C(=O)COC)N(Cc2cccs2)C1=O,27.38
16,CCn1ncc2c1C(COCC1CC1)CN(S(=O)(=O)N(C)C)C2.O=C(O)C(F)(F)F (configuration not stated),4.655
17,Cc1ncc(CN2Cc3ccccc3O[C@]3(CC[C@H](CO)CC3)C2)cn1.Cl,-8.047
18,Cc1ccc(CN2Cc3ccccc3O[C@]3(CC[C@H](CO)CC3)C2)s1.Cl,116.6
19,C=Cc1ccc(C(=O)N2CCCC(Nc3ccccc3)C2)cc1 (configuration not stated),-22.58
20,O=C(O)C(F)(F)F.O=C1NC2(CCN(CC3CC3)CC2)CC1c1ccccc1 (configuration not stated),-3.708
21,CCOc1ccc(NC(=O)NC2CCc3[nH]ncc3C2)cn1 (configuration not stated),-9.557
22,CC(C)(C)OC(=O)NC1CCCN(Cc2cccs2)C1 (configuration not stated),5.758
23,CCOc1ncccc1NC(=O)NC1CCN(C(C)=O)CC1,106.2

row,SMILES,Percent Effect [%]
1,CC(NC(=O)NCCNc1ccccn1)c1cccs1 (configuration not stated),84.24
2,CCN1CCOC(CNc2nccc(C(F)(F)F)n2)C1 (configuration not stated),-2.512
3,O=C(Nc1ccnc(OC2CCOC2)c1)C1CCC1 (configuration not stated),-17.8
4,O=C(c1ccc2c(c1)CCC2)N1CCCCC1C1OCCO1 (configuration not stated),-21.29
5,CNS(=O)(=O)c1csc(C(=O)NCc2sccc2C)c1,-10.67
6,CCCN1CCCn2c(nc(CNC(=O)c3ccsc3)cc2=O)C1.O=C(O)C(F)(F)F,-11.31
7,N#Cc1cccnc1Oc1cc(F)c(CN2CCCC2)c(Cl)c1,85.58
8,CN(C)[C@@H]1CCN(C(=O)C2CCOCC2)[C@H]1Cc1ccncc1.O=C(O)C(F)(F)F.O=C(O)C(F)(F)F,-5.936
9,COc1ccc2nc(C)c(C(=O)NCCN3CCS(=O)(=O)CC3)cc2c1,7.609
10,Cc1cc(CNS(=O)(=O)CCCC#N)ccc1N(C)C,89.17
11,c1cc(CN2CCCC(c3noc(C4CC4)n3)C2)no1 (configuration not stated),4.824
12,COc1ccc2c(c1)C1(CCN(Cc3cccnc3)CC1)N(C)CC2.O=C(O)C(F)(F)F.O=C(O)C(F)(F)F.O=C(O)C(F)(F)F,47.52
13,O=C(CC(F)(F)F)N1C[C@H]2CC[C@@H]1CN(Cc1ccccc1)C2,-26.8
14,COc1ccc(C(=O)N2CCC(Nc3cccnn3)CC2)cn1,104
15,Cc1cccc(CN2CCc3ncnc(NC4CCC4)c3CC2)n1.O=C(O)C(F)(F)F.O=C(O)C(F)(F)F,78.48
16,CC(=O)N1CCCC1C(=O)NCCOc1cc(C)cc(C)c1 (configuration not stated),2.584
17,O=C1NCC2(CCCN(c3ncnc4c3CCC4)CC2)O1 (configuration not stated),82.73
18,CCC(CO)N(Cc1ccsc1)Cc1ccccc1C(=O)O (configuration not stated),6.266
19,CSCC[C@@H](CO)Nc1ccc(-c2nc(-c3ccccc3F)no2)cn1,-8.084
20,NC(=O)C(NC(=O)COC1CCCC1)c1ccccc1 (configuration not stated),-1.81
21,CC(C)Cc1cc(CC2(NCc3ccco3)COC2)no1,-14.13
22,O=C(O)C(F)(F)F.O=C(c1cscn1)N1CCCC2(CCN2Cc2cccc(F)c2)C1 (configuration not stated),96.65
23,CCSCc1cccc(NC(=O)N(C)Cc2ncnn2C)c1,-22.36

row,SMILES,Percent Effect [%]
1,Cc1nccc([C@H]2C[C@@H]3CCN(S(C)(=O)=O)C[C@H]3O2)n1,116.1
2,CN1CC2(CCN(C(=O)c3cccnc3)CC2)c2cccc(F)c21.Cl,104.8
3,CCc1nc(C)c(C(=O)N2CCNCC2C(=O)NCc2ccncc2)o1 (configuration not stated),-5.393
4,COc1ccccc1C(=O)N(C)Cc1ncc(C)c(OC)c1C,-3.019
5,CNC(=O)C(NC(C)=O)c1ccc(F)c(F)c1 (configuration not stated),-14.34
6,Cc1cnccc1NCCNC(=O)C1CCCN(Cc2ccco2)C1 (configuration not stated),5.628
7,CCc1nc(CNCC2CCCN2c2cc(NC)ncn2)cs1 (configuration not stated),9.196
8,CC(C)(CNC(=O)C(C)(C)Oc1ccc2c(c1)CCCC2=O)C(N)=O,-6.308
9,O=C(CN1CCCCCC1)NCc1ccc2[nH]c(=O)[nH]c2c1,33.1
10,Cc1cc(C)n2nc(CC(=O)N[C@H]3C[C@H]4CN(C)CCN4C3)nc2n1,-5.28
11,CNC(=O)c1ccnc(N2CCCC(COc3cccc(C)c3)C2)c1 (configuration not stated),-58.5
12,CCCNC(=O)C1CCN(CC2(O)CCC(C)CC2)CC1 (configuration not stated),-9.033
13,Cc1cc(CN2CCCC2c2noc(C3CC3)n2)c2ccccc2n1 (configuration not stated),1.295
14,CNC(=O)[C@@H](c1ccccc1OC)N1CCC[C@H]1C(=O)NC1CC1.Cl,-3.931
15,CC1c2ncc(CN3CCN(C)CC3)n2CCN1Cc1cccnc1.O=C(O)C(F)(F)F.O=C(O)C(F)(F)F.O=C(O)C(F)(F)F.O=C(O)C(F)(F)F (configuration not stated),3.329
16,COc1cc(-c2noc(C(CC(C)C)N3CCCCC3=O)n2)ccn1 (configuration not stated),-8.352
17,Cc1cc(C2CCC2)nc(N(C)Cc2ncccc2C)n1,22.22
18,COc1c(C2CCCN2C(=O)c2cccnc2N(C)C)c(C)nn1C (configuration not stated),107.7
19,CC(C)(C)c1nnc(CN2CCn3c(nnc3C3CC3)C2)o1,-1.017
20,O=C(Nc1cccnc1)[C@H]1CN(Cc2ccccn2)C[C@H]2OCC[C@@H]12.O=C(O)C(F)(F)F.O=C(O)C(F)(F)F,-14.96
21,Brc1cnc(NCCCOC2CCOCC2)nc1,-7.222
